# Experimental data from PubChem BioAssay (NCI).
# Compounds without any hit were thinned out: in the full panel of roughly 83,000, 20% have a hit.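 How to read the values: 0–100, growth inhibition (40 = 60% inhibited); 0, no net growth; -100 to 0, cell death (-40 = 40% of starting cells died; -100 = all dead).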 Values without a mark were called inactive. Active and inactive are the calls of the source. The calls were made as follows: active = growth percent below 10; inactive = the rest.
# Experiments:
# Assay in all cases: NCI-60 one-dose screen, 48 h (100 = growth as untreated, 0 = no growth, -100 = all killed)
# Settings in all cases: 10 µM
# 786-0 renal = test system: 786-0 renal
# SN12C renal = test system: SN12C renal
# TK-10 renal = test system: TK-10 renal
# ACHN renal = test system: ACHN renal
# CAKI-1 renal = test system: CAKI-1 renal
# A498 renal = test system: A498 renal
# RPMI-8226 leukemia = test system: RPMI-8226 leukemia
# OVCAR-8 ovarian = test system: OVCAR-8 ovarian
# OVCAR-5 ovarian = test system: OVCAR-5 ovarian
# OVCAR-4 ovarian = test system: OVCAR-4 ovarian
# SK-OV-3 ovarian = test system: SK-OV-3 ovarian
# OVCAR-3 ovarian = test system: OVCAR-3 ovarian
# NCI/ADR-RES ovarian = test system: NCI/ADR-RES ovarian
# T-47D breast = test system: T-47D breast
# BT-549 breast = test system: BT-549 breast
# MDA-MB-435 melanoma = test system: MDA-MB-435 melanoma
# MCF7 breast = test system: MCF7 breast
# HCT-116 colon = test system: HCT-116 colon
# HCC-2998 colon = test system: HCC-2998 colon
# KM12 colon = test system: KM12 colon
Structure (SMILES),growth (786-0 renal),growth (SN12C renal),growth (TK-10 renal),growth (ACHN renal),growth (CAKI-1 renal),growth (A498 renal),growth (RPMI-8226 leukemia),growth (OVCAR-8 ovarian),growth (OVCAR-5 ovarian),growth (OVCAR-4 ovarian),growth (SK-OV-3 ovarian),growth (OVCAR-3 ovarian),growth (NCI/ADR-RES ovarian),growth (T-47D breast),growth (BT-549 breast),growth (MDA-MB-435 melanoma),growth (MCF7 breast),growth (HCT-116 colon),growth (HCC-2998 colon),growth (KM12 colon)
O=C(/C=C/c1ccc(F)cc1)c1nc2ccccc2n1Cc1ccc(Br)cc1,-82.4% (active),-40.4% (active),-19.1% (active),-73.9% (active),-23% (active),58.6%,-34.7% (active),-1.74% (active),-55.1% (active),19.2%,30.2%,-73.6% (active),-59.8% (active),-52.5% (active),-78.1% (active),-74% (active),-27.4% (active),-79.4% (active),-97.6% (active),-25.3% (active)
C[C@H]1[C@H](OC(=O)CCC(=O)N(CCCc2cn(-c3ccc([N+](=O)[O-])cc3)nn2)CCNc2ccnc3cc(Cl)ccc23)O[C@@H]2OC3(C)CC[C@H]4[C@H](C)CC[C@@H]1[C@@]24OO3,47.1%,54.9%,51.2%,37.5%,37.4%,116%,28.7%,23.7%,54.3%,41.8%,98.2%,40.8%,30.6%,37.1%,43%,31.5%,10.4%,31.1%,49.9%,33.6%
CC1=C(COCCOC(=O)c2ccc(S(=O)(=O)F)cc2)C2=C(C)C3(CC3)[C@@](C)(O)C(=O)C2=C1,-3.81% (active),-19.9% (active),7.99% (active),-19.3% (active),-1.85% (active),-16.9% (active),76.4%,-0.659% (active),-43.7% (active),-23% (active),-5.65% (active),9.3% (active),-43.2% (active),-13.2% (active),-83% (active),3.24% (active),10.9%,6.93% (active),-83.5% (active),29.6%
O=C(/C=C/c1ccc(F)cc1)c1nc2ccccc2n1Cc1ccc(F)cc1,-31.5% (active),21.9%,12.2%,-45.4% (active),43.9%,112%,-27.1% (active),2.66% (active),-7.92% (active),56.8%,70.4%,22.9%,-42.5% (active),16.6%,-23.8% (active),-37.9% (active),7.32% (active),-56.9% (active),-78.9% (active),-4.81% (active)
N#C[Se]CC(=O)Nc1cccc(C(F)(F)F)c1,-54% (active),-78.1% (active),-79.8% (active),-38% (active),-72.1% (active),-69.6% (active),10.2%,-49.9% (active),-36.7% (active),36.8%,14%,-13.7% (active),-60.8% (active),51%,-90.2% (active),-18.1% (active),6% (active),-66.8% (active),54.7%,41.5%
O=C(/C=C/c1ccccc1)c1nc2ccccc2n1Cc1ccc(Br)cc1,-89.8% (active),-58.7% (active),-47.9% (active),-74.5% (active),-19.2% (active),51%,-23.1% (active),-18.5% (active),-62.3% (active),27%,28.7%,-72.5% (active),-37.4% (active),-31.3% (active),-69.8% (active),-27.9% (active),-48.7% (active),-88.1% (active),-97.3% (active),-32.5% (active)
CC1=C2C(=C[C@@](C)(COP(=O)(Oc3ccccc3)Oc3ccccc3)[C@@H]2O)C(=O)[C@@](C)(O)C12CC2,-16.1% (active),-76.3% (active),-22.2% (active),-56.8% (active),-19.5% (active),-39.4% (active),9.34% (active),-68.5% (active),-64.5% (active),-72.9% (active),-79.5% (active),-75.4% (active),-75.5% (active),-47.8% (active),-2.47% (active),-77.1% (active),4.25% (active),0.872% (active),-85.5% (active),-29.3% (active)
CC1=C(CCC=NNC(N)=O)C2=C(C)C3(CC3)[C@@](C)(O)C(=O)C2=C1,-3.6% (active),-61.3% (active),-10.5% (active),-37.7% (active),-59.8% (active),-67.2% (active),1.7% (active),-58.7% (active),-35.8% (active),-38.1% (active),-72.1% (active),-57.4% (active),-39.3% (active),-38.1% (active),-33.7% (active),-96.3% (active),-74.8% (active),1.04% (active),-87% (active),1% (active)
COc1cc(OC)c(S(=O)(=O)N(CCCl)CCCl)cc1C(=O)/C=C/c1cc(OC)c(OC)c(OC)c1,-59.7% (active),8.6% (active),3.84% (active),2.37% (active),-5.59% (active),-0.926% (active),-24.3% (active),9.85% (active),-1.21% (active),23.2%,9.62% (active),-3.7% (active),4.75% (active),21%,-84.7% (active),-31.5% (active),-39.2% (active),-87.7% (active),-91.1% (active),-61.2% (active)
CC12CCC3(CCC(=O)NCCCNc4ccnc5cc(Cl)ccc45)[C@@](C)(OO[C@]3(C)O1)O2,-22.7% (active),-15.1% (active),-17.8% (active),-10.1% (active),-25% (active),85.3%,22.2%,-1.11% (active),4.68% (active),33.1%,13.1%,30.8%,-14.7% (active),36.9%,-7.38% (active),18.3%,9.36% (active),9.58% (active),22.8%,9.24% (active)
O=C(NC([Se])=NC1CCCCC1)c1ccccc1,39.4%,39.6%,28.8%,34.5%,32.4%,73.3%,56.2%,40.9%,62.2%,75.7%,5.33% (active),48.4%,23.3%,46%,75.8%,42.4%,29.8%,30.4%,62.8%,35.5%
COc1ccc(OC)c(/C=C/C(=O)c2nc3ccccc3n2Cc2ccc(F)cc2)c1,-57.7% (active),4.76% (active),13.1%,-48.2% (active),32.2%,116%,-36.8% (active),3.97% (active),-43% (active),37.9%,50.2%,-12% (active),-41.5% (active),10.5%,-58.2% (active),-46.9% (active),2.95% (active),-91.1% (active),-93.6% (active),-20.9% (active)
COC(=O)C[C@](O)(CCC(C)C)C(=O)O[C@H]1C(OC)=C[C@@]23CCCN2CCc2cc4c(cc2[C@@H]13)OCO4,-16.1% (active),-14.9% (active),-16.4% (active),-23.3% (active),-28.4% (active),-19% (active),-19.5% (active),-38.8% (active),-20.4% (active),-22.7% (active),-8.41% (active),-36.9% (active),-2.69% (active),-7.42% (active),-33.7% (active),-32.6% (active),-17% (active),-20.4% (active),-62.4% (active),-22.3% (active)
O=C(NC([Se])=NC1CCCCC1)c1ccc2c(c1)OCO2,44.1%,51.9%,55.5%,17%,39.6%,31.3%,63%,37.7%,72%,70.5%,8.53% (active),25.3%,34.4%,-0.387% (active),96.7%,86.4%,81.6%,24.7%,74.1%,32.4%
